# Bioassay records deposited in PubChem by National Center for Advancing Translational Sciences (NCATS).
# Shiga toxin inh – blocks Shiga toxin action in Vero cells; Vero cells, Shiga toxin protein synthesis inhibition reporter; inhibition, % at 38.7 µM; actives 9.2% (n = 290,000); in the data active = inhibition mostly above about 28%, no sharp cut-off; inactive = mostly below about 43%; note: 0% is about no effect
# HCV inh – HCV inhibition. Huh7.5.1 HCVcc-Cre infection, luciferase reporter, 44 h. actives 3.4% (n = 340,000). Potency, µM (series often up to 41.8 µM), for inactives: top-dose activity change, negative = inhibition, actives largely listed as inhibitors; note: potency is the fitted concentration of half-maximal effect; % is set by controls: 0 for no effect and ±100 for the full control effect
#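 HCVcc-Cre virus at an moi near 0.5 was added right after compound to cells cultured 4 h from seeding (1,000 cells/well). Luciferase activity was determined 44 h later, 15 min after substrate addition at RT.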
# HCMV antiviral – human cytomegalovirus inhibition; HFF cells, HCMV-luciferase reporter, 72 h; active compounds read low; activity change, negative = inhibition, % at 57.5 µM; actives 4.5% (n = 410,000); in the data active = activity change below about -60%; inconclusive = no clear call, values can overlap the other calls; inactive = above about -39%; note: % is set by controls: 0 for no effect and ±100 for the full control effect
#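 Two compound doses tested in HFFs infected with HCMV-luciferase, MOI 1 PFU/cell, 72 h at 37C. Lysate luminescence read with OneGlo; data normalized against buffer-only and 10uM Salinomycin inhibitor controls.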
# Pf growth 96h – P. falciparum growth inhibition at 96 hours | Potency, µM (series often up to 28.7 µM), for inactives: at the highest dose activity change, negative = inhibition, most hits filed as inhibitors | actives 6.9% (n = 320,000) | P. falciparum luciferase reporter growth, 96 h | AID 504834; note: potency is the fitted concentration of half-maximal effect; % is set by controls: 0 for no effect and ±100 for the full control effect
#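 96 h incubation, 37 C, 5% CO2, of luciferase-reporter P. falciparum-infected RBCs (2% hematocrit, 0.05% parasitemia final) with test compounds; endpoint luminescence.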
# Cycloheximide cs – affects cycloheximide protein synthesis inhibition readout, counter-screen; cell reporter, cycloheximide protein synthesis inhibition counterscreen; max response, %; actives 12% (n = 300,000); AID 2314; in the data active = max response mostly above about 13%, no sharp cut-off; inactive = mostly below about 14%; note: read at 38.3 µM for the half of the compounds with a filed dose; 0% is about no effect
# Pf growth 48h – inhibits P. falciparum growth in the first generation, 48 h | P. falciparum luciferase growth in erythrocytes, 48 h | Potency, µM (series often up to 28.7 µM), inactives show at the top dose activity change, negative = inhibition, hits mostly inhibitors | actives 5.9% (n = 310,000); note: potency is the fitted concentration of half-maximal effect; % is set by controls: 0 for no effect and ±100 for the full control effect
#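 Read-out is firefly luciferase luminescence from an integrated reporter in P. falciparum, so falling signal marks reduced parasite growth. Infected erythrocytes were at 2% hematocrit and 0.1% parasitemia (final) in Albumax-supplemented RPMI 1640.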
# An asterisk follows results filed as active; i = inactive; ? = inconclusive; . = no result shown; [ ] = dose if it differs, or a comment. Hits are enriched below; roughly 21% of the tested compounds scored in any of these assays. Unless noted, calls come from the whole dose curve; as a rule, active = well fitted inhibition curve with a large enough effect; inconclusive = small, poorly fitted or top-dose-only effect, or another doubt; inactive = no such curve, though single readings can be large or run the other way.
SMILES,Shiga toxin inh,HCV inh,HCMV antiviral,Pf growth 96h,Cycloheximide cs,Pf growth 48h
CCOC(=O)c1cnc(-c2ccccc2)nc1-c1ccccc1,28,-12%,-102*,-30%,22,?
C/C(=N/Nc1ccc(F)cc1)c1ccc(Cl)s1,8,6%,-14,?,11,-4%
Cc1cc(C(=O)N/N=C/c2cc(Br)c(Br)o2)n[nH]1,80*,-3%,-37,-4%,23*,12%
COc1ccccc1CNS(=O)(=O)c1ccc2c(c1)CC(=O)N2C,-3,-12%,-20,-10%,2,?
COc1ccc(N2C(=O)CSC23C(=O)N(CC(=O)NC2CCCC2)c2ccccc23)cc1 (stereo not drawn),-4,0%,-23,8.3µM*,-3,-5%
CC(NC(=S)NC(=O)c1ccccc1)c1ccccc1 (stereo not drawn),.,6%,7,.,.,.
Cc1ccc(-c2noc(-c3ccccc3C(=O)NCc3ccco3)n2)cc1,63*,?,31,67%,33*,44%
CC1CN(c2ccc([N+](=O)[O-])c(NCCOc3ccccc3)c2)CCN1 (stereo not drawn),-12,10µM*,39,10%,-2,?
NS(=O)(=O)c1ccc2nc(-c3ccccc3)c(-c3ccccc3)nc2c1,2,?,9,27%,-2,9%
C/C(=N\Nc1ccc(F)cc1F)c1ccc(Br)s1,16,?,-70*,-10%,12,23%
CCOC(=O)N1CCN(Cc2nc3c(c(=O)[nH]c(=O)n3C)n2Cc2cc(C)ccc2C)CC1,-10,3%,.,-5%,-3,13µM*
COC(=O)c1ccc(COc2ccc(/C=N/Nc3cccc(C(=O)O)c3)cc2)cc1,109*,30%,0,i,84*,413%
CCOc1ccc(N(CC(=O)Nc2cc(C)cc(C)c2)S(C)(=O)=O)cc1,75*,?,15,4%,59*,18%
CCCNC(=O)c1nnsc1S(=O)c1ccc(Cl)cc1 (stereo not drawn),18,?,-101*,?,36*,?
N=c1c(S(=O)(=O)c2ccc(Cl)cc2)cc2c(=O)n3ccccc3nc2n1CCN1CCOCC1,-1,13µM*,-25,-25%,-1,?
CCCCc1c(C)c2cc(C)ccc2[nH]c1=O,18,-21%,5,-29%,-3,.
O=C(O)CCS(=O)(=O)c1nc(-c2cccs2)cc(C(F)(F)F)n1,-22,-4%,-13,?,-4,.
COc1ccc(-c2cc(CS(=O)(=O)c3ccccc3)on2)cc1,68*,-5%,41,109%,41*,86%
CC(=O)c1cccc(NC(=O)c2ccc3c(c2)CCCC3)c1,57*,11µM*,121,8%,53*,208%
COc1ccc(-c2csc3ncnc(Oc4cccc5ccc(C)nc45)c23)cc1,-11,?,?,?,0,?
COc1ccc(S(=O)(=O)Nc2ccc3c(c2)CCCN3S(=O)(=O)c2ccc(C)cc2)cc1F,.,.,-64*,.,.,.
Cn1c(=O)c2c(nc(CN3CCN(C(=O)c4ccco4)CC3)n2Cc2ccccc2)n(C)c1=O,-8,6%,52,?,-2,10µM*
Cc1ccc(NC(=O)c2cc([N+](=O)[O-])ccc2N2CCOCC2)cc1S(=O)(=O)N1CCOCC1,10,.,10,?,-3,?
CCN(Cc1cn2cccnc2n1)C1CCCCC1,13,-10%,-7,28%,-4,-3%
Cc1ccc(C(=O)C2CCN(CC(=O)Nc3ccccc3C)CC2)cc1,2,?,-63*,39%,-4,13%
SMILES,Shiga toxin inh,HCV inh,HCMV antiviral,Pf growth 96h,Cycloheximide cs,Pf growth 48h
Cc1oc2ncn(C)c(=O)c2c1C(=O)N1CCN(c2cccc(C(F)(F)F)c2)CC1,.,.,-13,.,.,.
COCC1CCCN(C(=O)c2ccc3oc(CCCc4ccccc4)nc3c2)C1 (stereo not drawn),12,?,-23,?,2,?
COc1ccc(/C=C/C(=O)c2ccccn2)cc1,43,12%,16,149%,24*,412%
COc1cc(C(=O)NCCSc2c(C)[nH]c3ccccc23)cc(OC)c1OC,.,.,8,.,.,.
Cc1cc(C(=O)Cn2nnc(-c3ccc(Cl)cc3)n2)c(C)n1CC1CCCO1 (stereo not drawn),70,7.9µM*,?,8%[5.75 µM],17*,0%
Cc1ccc(CNC(=O)c2oc3ccc(S(=O)(=O)N4CCCC(C)C4)cc3c2C)cc1 (stereo not drawn),.,.,-13,.,.,.
CC1(C)CCc2cc(-c3ccn(S(=O)(=O)c4ccccc4Cl)n3)ccc2O1,38,?,?,?,16*,?
COC(=O)C(C)n1nnc2sc(-c3ccccc3)cc2c1=O (stereo not drawn),113*,4%,?,226%,40*,201%
Cc1c(C(=O)N(C)Cc2ccc(OC(F)F)cc2)oc2ccccc12,-3,-27%,-14,28%,1,-9%
COc1ccccc1C(=O)NC(=O)COC(=O)c1cccc(OC(F)F)c1,.,1%,-24,5%,.,-17%
CCOc1ccc(C2=NC(c3cccs3)=Nc3ccc(C(C)C)cc3N2)cc1,.,.,30,.,.,.
COc1cc(-c2cc(C(=O)Nc3ccc(N4CCOCC4)cc3)c3ccccc3n2)cc(OC)c1OC,-3,?,0,5.9µM*,1,10µM*
Cc1cccc(NC(=O)CSc2nnc(CNC(=O)c3ccco3)o2)c1,-2,4%,2,10µM*,-1,21%
Cc1ccc(N2CN=c3s/c(=C\c4cccnc4)c(=O)n3C2)cc1,28,-12%,-69*,40%,20*,?
O=C1C=C(N2CCCCCC2)C(=O)N1c1ccc(Cl)cc1,176*,15%,-22,181%,62*,110%
COc1ccc(C)cc1NC(=O)CCn1nc(C)cc1C,.,.,11,.,.,.
CC(C)CC(=O)Nc1ccc(C(=O)COC(=O)CN2C(=O)NC3(CCCCC3C)C2=O)cc1 (stereo not drawn),.,-8%,-11,13%,.,?
Cc1ccccc1NC1=C(Cl)C(=O)N(C2CCCCC2)C1=O,14,12%,-3,?,13*,?
CC(=O)c1cccc(NC(=O)CC2CCCC2)c1,47,-6%,21,20%,1,12%
O=C(NC(=S)Nc1ccc(F)c(Cl)c1)C1CC1,17,-10%,3,-6%,28*,-37%
CC1(C)Cc2c(c(N3CCOCC3)nc3sc4c(NCc5ccco5)nnnc4c23)CS1,-15,?,-6,10%,-3,?
Cn1c(=O)n(CCCOc2ccc(Br)cc2)c2ccccc21,57,-4%,-25,.,10,-23%
c1ccc(-c2cc3nc(NCC4CC4)nc(NCC4CCCCC4)c3s2)cc1,.,.,-92*,.,.,.
O=[N+]([O-])c1ccc(-c2nnc(CNC3CCCC3)o2)cc1,20,0%,-9,5%,13,19%
O=C(Cc1ccc(F)cc1)Nc1ccc(S(=O)(=O)N2CCCC2)cc1,.,?,?,?,.,15%
Cc1ccc(C(=O)N/N=C\c2ccc([N+](=O)[O-])s2)cn1,-13,-5%,?,0.33µM*,-2,4.1µM*
